Laboratory results taken from PMC4336329 (PLoS ONE, 2015).
Out of some 310,000 compounds screened, about 2,200 (0.71%) showed an effect of 50% or more. Effects have a minus sign here. The list comes from a sample in which strong results are over-represented; it also holds similar structures and randomly drawn compounds.

Target: human ether-à-go-go-related gene (hERG) potassium channel (human, UniProt Q12809)
Assay: primary screen, population patch clamp on CHO cells stably expressing hERG; higher = less effect of the substance

Sequence of human ether-à-go-go-related gene (hERG) potassium channel (Q12809 whole entry, looked up): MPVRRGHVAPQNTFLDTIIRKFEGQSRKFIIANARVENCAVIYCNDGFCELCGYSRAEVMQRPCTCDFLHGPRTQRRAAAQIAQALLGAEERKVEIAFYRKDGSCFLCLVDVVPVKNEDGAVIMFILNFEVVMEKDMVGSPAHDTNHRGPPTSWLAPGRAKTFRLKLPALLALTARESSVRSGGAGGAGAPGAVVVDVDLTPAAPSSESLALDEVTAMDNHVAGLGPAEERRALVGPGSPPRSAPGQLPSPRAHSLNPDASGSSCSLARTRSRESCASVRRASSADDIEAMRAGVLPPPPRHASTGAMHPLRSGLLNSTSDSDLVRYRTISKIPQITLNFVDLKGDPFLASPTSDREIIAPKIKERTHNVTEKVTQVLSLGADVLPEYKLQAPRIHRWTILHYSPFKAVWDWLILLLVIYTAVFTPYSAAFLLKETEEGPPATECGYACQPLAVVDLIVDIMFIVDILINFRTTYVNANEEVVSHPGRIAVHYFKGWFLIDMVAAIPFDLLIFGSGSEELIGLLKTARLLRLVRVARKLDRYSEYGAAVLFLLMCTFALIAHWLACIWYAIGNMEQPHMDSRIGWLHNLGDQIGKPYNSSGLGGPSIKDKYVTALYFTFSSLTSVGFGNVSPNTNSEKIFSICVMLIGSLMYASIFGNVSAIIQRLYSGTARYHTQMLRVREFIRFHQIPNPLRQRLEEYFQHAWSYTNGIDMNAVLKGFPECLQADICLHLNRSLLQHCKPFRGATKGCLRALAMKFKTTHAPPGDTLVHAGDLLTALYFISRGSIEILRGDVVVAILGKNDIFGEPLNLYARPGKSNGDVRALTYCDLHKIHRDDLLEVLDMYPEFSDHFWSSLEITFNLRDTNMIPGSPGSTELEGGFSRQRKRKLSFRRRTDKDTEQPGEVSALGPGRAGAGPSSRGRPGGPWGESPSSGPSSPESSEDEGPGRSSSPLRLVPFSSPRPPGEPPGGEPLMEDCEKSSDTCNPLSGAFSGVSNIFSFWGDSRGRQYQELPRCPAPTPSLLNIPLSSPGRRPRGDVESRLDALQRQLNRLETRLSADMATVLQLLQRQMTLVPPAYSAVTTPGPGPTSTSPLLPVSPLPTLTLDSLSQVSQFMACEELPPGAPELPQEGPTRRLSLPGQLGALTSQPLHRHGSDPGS

Structure (SMILES) | hERG current change (%, negative = inhibition) at 1uM
COc1ccc(C(=O)NC2CC2)cc1OC1CCN(Cc2cc(C)cc(C)c2)CC1 | -57.7%
CCc1ccccc1N(CC(=O)NC1CCCCC1)C(=O)CCC(=O)Nc1ccccn1 | 12.3%
O=C1CCN(Cc2ccccc2)CCN1[C@H](CSc1ccccc1)c1ccccc1 | 2.25%
Cl.O=C(c1ccco1)N(CCCN1CCOCC1)c1nc(-c2ccc(Cl)cc2)cs1 | -5.41%
Cc1cc(OCc2cccc(S(=O)(=O)N3CCOCC3)c2)ccc1Cl | 4.05%
Cc1ccc2nc(C)c3c(c2c1)N(c1ccc(F)cc1)CC3 | -94.5%
COc1cccc(Nc2ncc(C#N)c(N)n2)c1 | 12.9%
COc1ccc(-c2nsc(SCC(=O)Nc3ccc4c(c3)OCO4)n2)cc1 | 15%
O=C(Nc1ccnn1C1CCN(Cc2ccc(CO)o2)CC1)c1ccccc1Cl | 6.94%
C=CCn1c(SCCN2CCCC2)nc2c([nH]c3ccccc32)c1=O | -63.9%
CCOc1ccc(/C=N/N2C(C)CCCC2C)cc1 (stereo not shown) | 12%
CC(=O)Nc1ccc(OC(=O)c2cc3cc(Br)cc(Br)c3oc2=O)cc1 | 5.16%
CCCCCCCN1CCC(=O)N([C@H](CO)Cc2ccccc2)CC1 | -77.2%
CCOCc1c(C(=O)NC2CCCCCC2)oc2ccccc12 | -1.11%
Cc1csc(N2CCCC2c2nc3cc(C(F)(F)F)ccc3n2CCOCCO)n1 (stereo not shown) | -62.8%
CC1(C)CC(c2nc(-c3ccc([N+](=O)[O-])cc3)cs2)CCO1 (stereo not shown) | 9.08%
Cc1cccc(N(CC(O)CN2CCCC2)S(=O)(=O)c2ccccc2)c1 (stereo not shown) | -35.3%
CCOC(=O)C1CCCN(c2c(N3CCN(C)CC3)c(=O)c2=O)C1 (stereo not shown) | 10.2%
CC1CCc2c(sc(NC(=O)COC(=O)c3ccccc3NCc3ccco3)c2C#N)C1 (stereo not shown) | 12.9%
Cc1cc(C)n(-c2nc(C)nc(NCc3ccccc3)n2)n1 | -61.6%
Cc1ccc(CSc2ccc(-c3ccc4c(c3)OCO4)nn2)cc1 | 12.7%
Cc1ccc(-n2nc(C(=O)N3CCOCC3)cc2-c2ccc(Cl)cc2)cc1 | -87.4%
O=C(CCN1CCN(C/C=C/c2ccccc2)CC1)Nc1ccccc1F.O=C(O)C(=O)O | -81.2%

Structure (SMILES) | hERG current change (%, negative = inhibition) at 1uM
CN(C)CCCN(C(=O)c1cccs1)c1nc(-c2ccccc2)cs1 | -50.7%
O=C(NNc1c(Cl)cccc1Cl)C1CCC1 | 13.3%
CCCOc1ccc(C2C(C(=O)OC)=CN(CCOC)C=C2C(=O)OC)cc1 | -5.54%
C=Cc1ccc(COC(=O)c2cn(CC)c3nc(C)ccc3c2=O)cc1 | -21%
COc1cccc(S(=O)(=O)Nc2noc3ccccc23)c1 | 14%
O=C1CC(c2ccc(Cl)cc2)CC(O)=C1C=NCCO (stereo not shown) | 10.6%
OC(COc1ccc2c(c1)CCC2)CN1CCN(c2ccccc2F)CC1 (stereo not shown) | 5.87%
Nc1cccc2c1C(=O)N(C(=O)c1cccc(S(=O)(=O)N3CCCC3)c1)C2=O | 12.5%
CCOC(=O)C1=CC[C@H]2c3c(c4ccccc4n3C)C[C@H]1N2C | 15.5%
O=C(COc1ccc(Cl)cc1Cl)Nc1nc2n(n1)C(c1ccccc1)CC(=O)N2 (stereo not shown) | 1.52%
Cc1nc2nc(C)c(CCC(=O)NC3CCCCC3)c(C)n2n1 | 9.07%
CCNC(=O)/C(=C/c1cccc([N+](=O)[O-])c1)NC(=O)c1ccc(C)cc1 | -17.3%
COc1ccc(OC)c(CN2CCN(C(=O)Cc3ccccc3)CC2)c1.O=C(O)C(=O)O | 17.6%
Cc1ccc2c(c1)NC(=O)C(CC(=O)NCCCN1CCCCC1)O2 (stereo not shown) | 6.37%
CCOc1ccc(CCNC(=O)CS(=O)(=O)Cc2nc(-c3ccc(OC)cc3)oc2C)cc1 | -0.117%
CCN(Cc1ccc(NC(C)=O)cc1)CC1CCCN(CCc2cccc(F)c2)C1 (stereo not shown) | 9.42%
COC(=O)c1c(NC(=O)c2nn(C)cc2Cl)sc2c1CCCC2 | 19.3%
CN(CC(=O)Nc1cccc(F)c1)C(=O)c1ccccc1Sc1ccccc1C#N | -8.06%
Cc1ccc(C(=O)N/C(=C\c2ccc(-c3cccc([N+](=O)[O-])c3)o2)C(=O)NCCCN2CCOCC2)cc1 | -74.7%
Cn1c(SCc2ccc3c(c2)OCO3)nnc1-c1ccccc1 | 10.4%
CCOC(=O)C1=NN(c2ccc(C)cc2)C2(S1)SC(C(C)=O)=C(C)N2c1ccccc1 (stereo not shown) | 8.85%
CCOC(=O)C[n+]1c(C)csc1C.[Br-] | 9.26%
CC(=O)c1ccc(N2CCN(S(=O)(=O)c3csc(C(N)=O)c3)CC2)cc1 | -14.2%
